High-throughput results deposited in PubChem by several laboratories.
The list is not random: actives were taken first. Their share in the collection is about 4%.
Mdm2-MdmX inh – disrupts the human Mdm2-MdmX interaction; O15151+Q00987; SaOS-2 split-luciferase Mdm2/MdmX complementation, luminescence; inhibition, % at 8 µM; actives 3% (n = 330,000); AID 485346;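 active = inhibition of at least 50% at 8 µM in the primary screen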
Target sequence (O15151 whole entry, looked up): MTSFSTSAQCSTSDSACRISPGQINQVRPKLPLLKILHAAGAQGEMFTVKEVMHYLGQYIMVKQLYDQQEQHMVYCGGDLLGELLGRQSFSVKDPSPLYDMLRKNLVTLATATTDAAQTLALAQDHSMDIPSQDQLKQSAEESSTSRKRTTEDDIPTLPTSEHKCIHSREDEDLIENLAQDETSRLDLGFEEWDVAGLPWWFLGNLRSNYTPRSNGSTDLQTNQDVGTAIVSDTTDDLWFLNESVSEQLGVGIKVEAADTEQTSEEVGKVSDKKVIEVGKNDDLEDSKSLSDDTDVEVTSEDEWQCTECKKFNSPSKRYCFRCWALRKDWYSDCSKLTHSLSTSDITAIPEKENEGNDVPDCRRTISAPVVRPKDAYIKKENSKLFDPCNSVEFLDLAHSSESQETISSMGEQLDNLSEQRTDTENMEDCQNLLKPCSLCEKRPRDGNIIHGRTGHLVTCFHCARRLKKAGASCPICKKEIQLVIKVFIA
Target sequence (Q00987 whole entry, looked up): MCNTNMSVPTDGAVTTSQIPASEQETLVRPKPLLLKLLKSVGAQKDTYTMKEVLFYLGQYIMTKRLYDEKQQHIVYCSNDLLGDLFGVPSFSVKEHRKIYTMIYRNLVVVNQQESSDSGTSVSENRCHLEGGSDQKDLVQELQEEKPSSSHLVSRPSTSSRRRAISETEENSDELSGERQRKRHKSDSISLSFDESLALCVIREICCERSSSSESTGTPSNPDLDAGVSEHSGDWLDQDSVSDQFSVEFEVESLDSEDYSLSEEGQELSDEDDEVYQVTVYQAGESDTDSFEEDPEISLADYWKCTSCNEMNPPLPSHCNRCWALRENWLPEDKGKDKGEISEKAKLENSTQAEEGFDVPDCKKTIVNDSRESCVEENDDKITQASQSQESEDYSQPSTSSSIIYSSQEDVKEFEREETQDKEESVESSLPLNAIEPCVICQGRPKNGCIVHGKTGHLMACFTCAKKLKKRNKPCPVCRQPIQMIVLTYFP
Shn3 3UTR inh – inhibitors of Schnurri-3 3'UTR reporter in osteoblasts; Clone20 osteoblast Shn3 3'UTR firefly luciferase, 24 h; inhibition, % at 12.5 µM; actives 0.52% (n = 360,000); AID 588674;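 active = mean inhibition of at least 75% with every replicate also reaching 75%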
Beta apoptosis – blocks beta cell apoptosis. INS-1E cytokine-induced death, ATP luminescence, 48 h; percent of positive-control rescue, neutral wells zero. protection from apoptosis, % (test concentration not listed). actives 0.8% (n = 300,000). AID 435005;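 active = Every replicate reaches about 75%, or at least half do and their mean reaches it too, limit read from the data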;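 also: higher means more ATP so stronger rescue from cytokine killing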
CSC inhib – cancer stem cell inhibition; AID 2717; actives 1.1% (n = 300,000); cancer stem cell-like cells viability, luminescence; inhibition, % at 7.5 µM; in the data active = inhibition above about 75%; tested in HMLE shEcad cells
Gli-Sufu antag – Gli-Sufu pathway antagonism; Sufu-KO-LIGHT fibroblasts, Gli luciferase reporter luminescence; inhibition, % at 5 µM; actives 0.74% (n = 340,000);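 active = inhibition above about 55%, limit read from the data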
PAX8 inh HTS – inhibitors of PAX8 transcriptional activity in RMG-I cells; RMG-I TPO-luciferase reporter, SteadyGlo, 24 h; AID 652154; inhibition, % at 12.6 µM; actives 1.2% (n = 360,000);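 active = mean replicate inhibition at least 60% with every replicate also reaching 60%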;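 also: luciferase light reporting Pax8 driven TPO promoter activity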
A number is an active result; - = inactive; . = not tested or not shown.

SMILES	Mdm2-MdmX inh	Shn3 3UTR inh	Beta apoptosis	CSC inhib	Gli-Sufu antag	PAX8 inh HTS
Cc1ccc(S(=O)(=O)N(C)C[C@H]2OCCCC[C@H](C)Oc3ccc(NS(=O)(=O)c4cccs4)cc3C(=O)N([C@H](C)CO)C[C@@H]2C)cc1	.	.	.	.	.	72.1
COC(=O)c1c(NC(=O)/C=C/c2ccc3c(c2)OCO3)sc(C)c1C	-	-	-	103.2	-	-
C[C@H](CO)N1C[C@H](C)[C@H](CN(C)C(=O)[C@H](Cc2ccccc2)N(C)C)OCc2ccccc2-c2c(n(C)c3ccccc23)C1=O	.	.	.	.	.	116
CCOC(=O)N1CCN(C(=O)c2ccc3c(=O)n(-c4ccc(OC)cc4OC)c(=S)[nH]c3c2)CC1	-	-	-	-	-	.
COc1cccc(S(=O)(=O)N[C@H]2CC[C@H](CCn3cc(-c4ccccc4)nn3)O[C@H]2CO)c1	.	.	.	.	.	-
N#CC(C#N)=C1C=CC=CN1/C(=C\c1ccccc1Cl)C(=O)c1ccccc1	.	86.6	-	-	-	-
CNc1ccccc1C(C)(C)c1cc(-c2cc(C)cc(C)c2)no1	-	-	-	97.0	-	-
O=C(c1ccc(S(=O)(=O)Cc2ccccc2F)c([N+](=O)[O-])c1)N1CCCCCC1	-	-	-	-	-	-
O=C(Nc1ccc(Cl)cc1)N1CCCN(c2ccc(C(F)(F)F)cc2[N+](=O)[O-])CC1	-	.	-	82.8	-	-
C[C@@H]1CN([C@@H](C)CO)C(=O)Cc2cc(NS(=O)(=O)c3cccs3)ccc2O[C@H]1CN(C)C(=O)Nc1ccc(F)cc1	.	.	.	.	.	-
O=C(N[C@@H]1CC[C@@H](CCNS(=O)(=O)c2ccccc2)O[C@H]1CO)c1cccc(F)c1	.	.	.	.	.	-
Cc1ccc(S(=O)(=O)Nc2ccc3c(c2)C(=O)N([C@H](C)CO)C[C@@H](C)[C@H](CN(C)C(=O)Nc2cccc4ccccc24)OCCCC[C@@H](C)O3)cc1	.	.	.	.	.	79
C=C1C(=O)C23C(O)C1CCC2C12CCCC(C)(COC(C)=O)C1C(O)C3(O)OC2 (stereo not given)	.	94.5	.	.	-	123.2
Cc1ccc(S(=O)(=O)Nc2ccc3c(c2)C(=O)N([C@H](C)CO)C[C@@H](C)[C@@H](CN(C)C(=O)C2CCCCC2)OCCCC[C@@H](C)O3)cc1	.	.	.	.	.	-
C[C@H](CO)N1C[C@H](C)[C@H](CN(C)Cc2ccc(C(F)(F)F)cc2)OCCCC[C@H](C)Oc2ccc(NC(=O)c3ccccc3)cc2C1=O	.	.	.	.	.	90
C[C@@H]1CN([C@H](C)CO)C(=O)c2cc(NC(=O)c3ccccc3)ccc2O[C@@H](C)CCCCO[C@H]1CN(C)Cc1ccc(C(F)(F)F)cc1	.	.	.	.	.	99
COc1cccc2c1-c1c(O)cccc1C2=O	-	-	-	-	-	-
COc1ccc(CN(C)C[C@H]2OCCCC[C@H](C)Oc3ccc(NS(=O)(=O)c4ccc(F)cc4)cc3C(=O)N([C@@H](C)CO)C[C@H]2C)cc1	.	.	.	.	.	-
O=C1/C(=N\S(=O)(=O)c2cccs2)C([n+]2ccccc2)=C([O-])c2ccccc21	-	-	97	-	-	78
C[C@H]1CCCCO[C@H](CN(C)C(=O)c2ccccc2)[C@@H](C)CN([C@@H](C)CO)C(=O)c2cc(NC(=O)Nc3ccc(C(F)(F)F)cc3)ccc2O1	.	.	.	.	.	86
C/C=C/c1ccc([C@H]2[C@H]3CN(S(=O)(=O)c4cccs4)CCCCN3[C@H]2CO)cc1	.	.	.	.	.	-
COc1ccc(Cl)cc1N/C(N)=N/c1nc(CSc2ccc(C)cc2)cc(=O)[nH]1	-	80	-	-	-	.
CO[C@H]1CN(C)C(=O)c2ccc(NC(=O)Nc3ccc(Cl)cc3)cc2OC[C@H](C)N(C)C[C@@H]1C	.	.	.	.	.	-
C[C@@H]1CN([C@H](C)CO)C(=O)Cc2cc(NC(=O)Nc3ccc4c(c3)OCO4)ccc2O[C@H]1CN(C)Cc1ccncc1	.	.	.	.	.	-
CCOc1ccc(N2C(=O)CC(Sc3nnnn3-c3ccccc3)C2=O)cc1 (stereo not given)	.	92	.	.	-	-
SMILES	Mdm2-MdmX inh	Shn3 3UTR inh	Beta apoptosis	CSC inhib	Gli-Sufu antag	PAX8 inh HTS
C[C@@H]1CN([C@H](C)CO)C(=O)c2cccc(N(C)C)c2O[C@@H]1CN(C)Cc1ccncc1	.	.	.	.	.	-
O=S(=O)(c1ccc2nc(Nc3ccccc3)ccc2c1)N1CCCCC1	-	-	103	-	-	-
OC(CNCC1CCCO1)COc1ccc(OCC(O)CNCC2CCCO2)cc1 (stereo not given)	-	-	-	-	-	.
C[C@@H]1CN([C@H](C)CO)C(=O)Cc2cc(NC(=O)c3ccncc3)ccc2O[C@@H]1CN(C)C(=O)Nc1ccccc1	.	.	.	.	.	-
Cc1ccccc1C(=O)NNC(=O)C12CC3CC(CC(C3)C1)C2	-	-	-	-	-	-
Cc1cccc(S(=O)(=O)N2C[C@@H](O)COC[C@@H]3O[C@H](CC(=O)N4CCN(C)CC4)CC[C@H]32)c1	.	.	.	.	.	-
S=C(NCCC(c1ccccc1)c1ccccc1)Nc1cccc(Cl)c1	-	-	-	122	-	.
Clc1ccc(-c2nnc(-c3ccccc3)c(-c3ccccc3)n2)cc1	-	-	-	85	-	-
C#CCOCCOCCOCCNc1nc(N2CCN(C(=O)CCCCCCCCCCNC(=O)[C@H](CCCCN)n3cc(C)nn3)CC2)nc(N2CCN(C(=O)CCCCCCCCCCNC(=O)[C@H](CCCN=C(N)N)n3cc(C[C@@H](C)CC)nn3)CC2)n1	-	.	100	168	-	.
C[C@H]1CN([C@@H](C)CO)C(=O)Cc2cc(NC(=O)C3CC3)ccc2O[C@H]1CN(C)Cc1ccc(C(=O)Nc2ccccc2N)cc1	.	.	.	.	.	-
COc1cccc(-c2ccc3c(c2)[C@H]2[C@H](CCN2S(=O)(=O)c2ccccc2OC)[C@@H](CO)N3C)c1	.	.	.	.	.	92
CCCOc1ccc2[nH]c(C(=O)N/N=C/c3cc(OC)c(OC)c(OC)c3)cc2c1	-	-	-	-	-	91
COc1cc(N(Cc2ccccc2)Cc2ccccc2)c2ncn(C(C)C)c2c1	-	-	-	-	-	-
Cc1ccc(S(=O)c2snnc2C)cc1 (stereo not given)	-	-	.	.	-	-
Cc1cc(=O)oc2cc(O)cc(O)c12	.	-	.	.	-	-
CC(/C=N/NC(=O)c1cc(-c2ccc(C)s2)[nH]n1)=C\c1ccccc1	-	-	-	87	-	-
COc1ccc2c3c([nH]c2c1)[C@@H](CO)N(S(C)(=O)=O)CC31CN(C(=O)c2cccnc2)C1	.	.	.	.	.	-
CCn1cc(C(=O)NCCCO)c(=O)c2cc(F)c(N3CCN(C)CC3)cc21	-	-	-	-	-	-
COc1cccc(S(=O)(=O)Nc2ccc3c(c2)OC[C@@H](C)N(Cc2ccccc2F)C[C@@H](C)[C@H](OC)CN(C)C3=O)c1	.	.	.	.	.	-
COc1cc2c(-c3ccc(O)cc3)nc3c(c(C)nn3-c3ccccc3)c2cc1OC	.	-	-	87.6	-	.
CC1=NN(C(N)=S)C(=O)C1N=Nc1c(Br)cc(Br)cc1Br (stereo not given)	-	-	-	77	-	-
